Hits are enriched below; roughly 2.5% of the tested compounds scored in any of these assays.
Cruzain inh Det: cruzain (T. cruzi) inhibition with detergent; P25779; purified cruzain, Z-FR-AMC fluorescence, 0.01% Triton; Potency, µM, inactives show max response, negative = inhibition, usual class: inhibitors; actives 0.43% (n = 200,000); AID 1478;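 further: plate controls were neutral wells for no effect and buffer without enzyme for full effect; nearly all actives have a fitted effect of over 40% in size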
Target sequence (P25779 123-467 limits assumed): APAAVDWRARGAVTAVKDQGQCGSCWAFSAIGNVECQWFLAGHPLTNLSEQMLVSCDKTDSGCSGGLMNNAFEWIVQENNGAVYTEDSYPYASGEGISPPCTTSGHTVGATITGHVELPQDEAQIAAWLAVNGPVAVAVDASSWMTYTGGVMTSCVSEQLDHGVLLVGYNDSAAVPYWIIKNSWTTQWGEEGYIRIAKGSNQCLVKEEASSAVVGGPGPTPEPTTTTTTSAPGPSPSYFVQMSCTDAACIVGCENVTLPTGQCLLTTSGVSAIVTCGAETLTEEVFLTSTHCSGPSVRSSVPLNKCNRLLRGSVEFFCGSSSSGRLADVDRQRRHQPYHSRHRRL
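In this qHTS format, compounds are incubated with 1.5 nM cruzain for 15 min at room temperature before 2 uM Z-FR-AMC is added. Release of AMC is followed at 360/450 nm, and progress is taken as the 60 s fluorescence difference.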
Cruzain noTriton: blocks cruzain activity in detergent-free assay. purified cruzain, Z-FR-AMC fluorescence, no detergent. Potency, µM, without a hit: max response, negative = inhibition, usual class: inhibitors. AID 1476. P25779. actives 2.3% (n = 200,000);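 further: plate controls were enzyme without inhibitor for no effect and buffer without enzyme for full effect; nearly all actives have a fitted effect of over 40% in size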
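Detergent-free condition (0.00005% Triton X-100) in acetate buffer pH 5.5 with DTT. 1.5 nM enzyme and compound were pre-mixed 15 min, then 2 uM Z-FR-AMC substrate added; reaction progress from fluorescence change between first and third reads (60 s).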
Active calls of the source: *; ? = inconclusive. The call rests on the fitted dose curve; in most records, active means well fitted curve in the direction sought with a large enough effect; inconclusive means small, poorly fitted or top-dose-only effect, or another doubt; inactive means no such curve, though single readings can be large; an effect the other way counts as inactive or inconclusive. Potency means the concentration at half of the fitted maximal effect.

SMILES | Cruzain inh Det | Cruzain noTriton
O=C(Nc1c(C(=O)N2CCN(c3ccccc3F)CC2)oc2ccccc12)c1ccccc1F | -4.8% | 20µM*
COc1ccc(COc2cc(-c3cccc(OC)c3)nc3ccc(NC(=O)c4ccc(C)cc4)cc23)cc1 | 3.2% | 7.94µM*
O=C(O)c1ccc(N2C(=O)CC(SC(=Nc3ccccc3)Nc3ccccc3)C2=O)cc1 (centres undefined) | -2.3% | -2.3%
Cc1cc(C)c(S(=O)(=O)Nc2cc(Cl)c3oc4c(c3c2)C(=O)CCC4)cc1C | -1.2% | -6.2%
Cc1noc(C)c1C(=O)N1CCC2(CCCN(c3ccccc3)C2)CC1 | -2.1% | ?
C=CCn1c(=N)c(C(=O)NCCCOC)cc2c(=O)n3cccc(C)c3nc21 | 31.6µM* | ?
Cc1cc(N2CCC(C)CC2)nc2ccc(NC(=O)CCC(=O)N3CCN(c4cccc(C(F)(F)F)c4)CC3)cc12 | 12.6µM* | ?
CCN(CC)c1ccc(CN(C(=O)c2cc(=O)c3ccccc3o2)C2CCS(=O)(=O)C2)cc1 (centres undefined) | -3.3% | -14.5%
O=C(Nc1c(C(=O)N2CCN(c3ccccc3)CC2)oc2ccccc12)c1ccccc1F | -2.6% | -14.0%
O=C1CN(C(=O)c2cccc(Br)c2)C(c2ccccc2)c2cc(Cl)ccc2N1 (centres undefined) | -4.9% | -20.7%
COC(=O)c1sccc1NC(=O)/C=C\c1ccc(Cl)cc1Cl | 3.2% | 3.16µM*
COc1ccccc1Nc1sc(C(=O)c2ccc(F)cc2)c(N)c1S(=O)(=O)c1ccc(C)cc1 | -2.3% | 7.94µM*
N#CCCCS(=O)(=O)c1nnnn1-c1ccc(F)cc1Br | 2.7% | 0.5%
Cc1cc(C)cc(OCCSc2nc3ccc(NC(=O)c4cccs4)cc3s2)c1 | -1.6% | 20µM*
O=S1(=O)c2ccccc2N(Cc2ccc(Cl)cc2F)c2ccccc21 | -9.5% | 31.6µM*
Cc1ccc2ccc3cc(C(=O)Nc4ccc(C)c(F)c4)nc3c2[nH]1 | 8.91µM* | ?
Nc1nc2c(nc(Br)n2C2O[C@H]3COP(=O)(O)O[C@@H]3C2O)c(=O)[nH]1 (some centres undefined) | -5.4% | 3.5%
O=c1c2c3c(sc2n(CCN2CCCC2)c(=O)n1Cc1ccco1)CCCCC3 | 5.2% | ?
Cc1ccc2[nH]c(=O)c3cc(C(=O)N(C)c4ccc(Br)cc4)sc3c2c1 | 0.2% | 7.4%
C=C[C@H]1CCC=C2C(=O)CCC[C@@H]21 | -3.6% | 27.2%
CC1=NN(c2ccccc2)C(=O)/C1=C/c1c(O)n(-c2ccc(F)c(Cl)c2)[nH]c1=O | 22.4µM* | -5.5%
COc1ccccc1CNc1ncnc2ccc(-c3ccoc3)cc12 | -7.9% | -8.6%
O=Nc1ccc(Nc2ccccc2)cc1 | 7.08µM* | 7.94µM*
O=C(NCc1ccccc1)c1ccc2c(c1)N(Cc1cccc(Cl)c1)C(=O)c1ccccc1S2(=O)=O | -2.8% | ?
Cc1occc1C(=O)N=Nc1c(O)n(C)c2ccccc12 | -5.2% | -7.7%
SMILES | Cruzain inh Det | Cruzain noTriton
O=C(NCc1ccc2c(c1)OCO2)C1CCN(c2ccc(S(=O)(=O)N3CCCC3)cc2)CC1 | -1.1% | 25.1µM*
O=C(NCc1ccccc1)C12CN(Cc3ccccc3)CC1C(c1cccc([N+](=O)[O-])c1)=NO2 (centres undefined) | 3.5% | -26.3%
Cc1ccc(N2C(=O)CS(=O)(=O)C23C(=O)N(C)c2ccccc23)cc1F (centres undefined) | -1.8% | -24.8%
C[C@@]1(CCOCc2ccccc2)NC(=O)NC1=O | -6.6% | -2.8%
Nn1cnnc1 | 1.7% | -1.3%
Cc1cc(C(=O)CSc2nncs2)c(C)n1-c1ccc2c(c1)OCO2 | -7.1% | ?
Cc1cc(-c2csc(N)n2)c(C)n1C | -29.6% | ?
CN(C)c1ccc(CNC(=O)c2cccn2-c2nnc(N3CCCCC3)s2)cc1 | -3.1% | -20.6%
Cc1ccc(N2CC(NC(=O)C3CCCC3)CC2=O)cc1C (centres undefined) | 1.2% | 9.3%
O=C1C=CC(=O)c2c(O)cccc21 | -19.8% | 7.94µM*
CCc1cccc(NC(=O)c2cc3c(=O)n(Cc4ccc(OC)cc4)ccc3nc2C)c1 | -6.3% | ?
COc1cccc(CN2C(=O)C3(SCC(=O)N3c3ccc(C(C)C)cc3)c3ccccc32)c1 (centres undefined) | -5.8% | ?
COc1ccc(-c2noc(CSc3nc4sc(C)c(C)c4c(=O)n3-c3ccccc3)n2)cc1 | -3.3% | 7.94µM*
CCOC(=O)c1cc(-c2ccccc2)sc1NC(=O)C(C)C | -14.5% | 4.1%
O=C(/C=C/c1ccc(N2CCCCC2)c([N+](=O)[O-])c1)c1ccc(S(=O)(=O)N2CCCC2)cc1 | -5.5% | 31.6µM*
CCN1C(=O)c2ccccc2Sc2ccc(NC(=O)Nc3ccc(Br)c(C)c3)cc21 | -1.7% | 7.94µM*
O=C1NC[C@H](c2ccccc2)N1 | 3.9% | -10.7%
Cc1nn(C(=O)c2cccs2)c(C)c1CN1C(=O)c2ccccc2C1=O | 1.3% | 20µM*
O=C(Nc1ccc(OC(F)(F)F)cc1)c1cc2ccccn2n1 | -2.1% | 25.1µM*
CCOC(=O)c1ccc(N2C(=O)c3n[nH]c(-c4cccs4)c3C2c2ccc(CC)cc2)cc1 (centres undefined) | -6.1% | 5.01µM*
CCc1ccc(OCCCSc2nc(-c3ccc(C(C)(C)C)cc3)nc3cc(=O)[nH]n23)cc1 | -5.8% | 6.31µM*
O=C(CNC(=O)c1cccs1)OCC(=O)c1ccccc1 | -8.9% | -4.9%
COc1ccc2cc(C(=O)CCC(=O)O)ccc2c1 | -3.7% | 15.3%
CC(=O)c1cccc(NC(=O)C2CCN(S(=O)(=O)c3ccc4c(c3)CCCN4C(C)=O)CC2)c1 | -2.3% | 20.1%
COc1ccc(OCC(=O)Nc2ccc(-c3nc4cc(C)c(C)cc4o3)cc2)cc1 | 0.7% | 1.4%
SMILES | Cruzain inh Det | Cruzain noTriton
COc1ccc(NC(=O)c2nc(-c3ccc(C)cc3)n3c2CCCCC3)cc1 | -6.4% | -27.7%
COc1cc(NC(=O)COC(=O)CC(C)(C)C)c(C)cc1[N+](=O)[O-] | -1.4% | 4.6%
O=C(NCCCc1nc2ccccc2n1Cc1ccccc1F)c1ccco1 | -4.3% | -3.1%
Cc1ccc(C(=O)Nc2ccc(S(=O)(=O)N3CCc4ccccc43)cc2)o1 | 0.2% | -15.8%
Cc1ccc(NC(=S)N(Cc2cccs2)Cc2cc3cc(C)ccc3[nH]c2=O)cc1 | -6.2% | 15.8µM*
COc1nc(-c2ccccc2Cl)ccc1C#N | -2.7% | -7.3%
CCOc1ccc(/C=C/C(=O)Nc2ccc(C(N)=O)cc2)cc1OC | -5.1% | -2.7%
CC1=CC(=O)N(c2cccc(C(F)(F)F)c2)C1c1ccc(Cl)cc1 (centres undefined) | -3.9% | -7.4%
Cc1nc(NC(=O)c2ccccc2)sc1-c1csc(Nc2ccc(Cl)cc2)n1 | 6.6% | 3.98µM*
COc1ccccc1NC(=O)COc1ccc(/C=N/NS(=O)(=O)c2ccc(C)cc2)cc1 | -3.0% | -28.3%
Cc1ccc(C(=O)Nc2c(C(=O)Nc3ccc(C)c(C)c3)sc3nc(C)cc(C)c23)cc1 | -2.0% | -0.9%
CCOC(=O)c1ccc(NC(=O)Nc2ccc3c(c2)OCCO3)cc1 | -11.7% | 0.5%
Cc1occc1C(=O)N=Nc1c(O)[nH]c2ccc(Br)cc12 | -3.0% | 12.6µM*
Cc1onc(-c2ccccc2)c1C(=O)Nc1sc2c(c1C#N)CCC2 | -5.2% | -20.7%
N#C/C(=C\c1ccc(-c2cccc(C(F)(F)F)c2)o1)C(=O)Nn1cnnc1 | -12.5% | 9.3%
COC(=O)CSc1nnc(NC(=O)/C=C\c2ccc3c(c2)OCO3)s1 | 1.9% | -11.8%

Source: PubChem
